Reference: PubChem BioAssay (EPA / NIEHS)
Results filed as inconclusive are left out. Activity calls are given as the source filed them. Rule for the calls: active = hit-call score of the fitted dose curve at least 0.9, where 1 is the maximum; inconclusive = response in the unintended direction; inactive = score below 0.9.

What follows are molecules tested on Broad substrate specificity ATP-binding cassette transporter ABCG2 (Homo sapiens) (UniProt Q9UNQ0) (assay: CLD_ABCG2_6hr: CellzDirect (CLD) Gene Expression Assay for ABC Transporter (ABCG2) at 6 hours (AID 2283660)).
Sequence of Broad substrate specificity ATP-binding cassette transporter ABCG2 (Homo sapiens) (Q9UNQ0 whole entry, looked up): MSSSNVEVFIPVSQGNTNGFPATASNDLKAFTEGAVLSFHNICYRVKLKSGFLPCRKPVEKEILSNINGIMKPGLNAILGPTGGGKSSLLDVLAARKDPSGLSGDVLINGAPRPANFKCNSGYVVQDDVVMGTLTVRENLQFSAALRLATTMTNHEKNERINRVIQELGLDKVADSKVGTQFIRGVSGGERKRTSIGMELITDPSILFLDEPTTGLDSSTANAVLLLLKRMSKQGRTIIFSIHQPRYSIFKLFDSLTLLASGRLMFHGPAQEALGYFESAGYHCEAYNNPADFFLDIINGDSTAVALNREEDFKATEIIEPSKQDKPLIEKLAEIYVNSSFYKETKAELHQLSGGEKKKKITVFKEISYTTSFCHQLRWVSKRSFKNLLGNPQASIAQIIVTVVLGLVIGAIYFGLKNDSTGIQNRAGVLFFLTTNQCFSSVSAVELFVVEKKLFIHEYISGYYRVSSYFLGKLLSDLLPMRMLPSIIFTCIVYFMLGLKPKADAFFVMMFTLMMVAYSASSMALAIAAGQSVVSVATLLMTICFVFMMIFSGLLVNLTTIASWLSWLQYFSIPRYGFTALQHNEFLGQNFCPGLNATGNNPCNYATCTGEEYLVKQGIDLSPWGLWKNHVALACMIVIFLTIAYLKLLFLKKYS
Protocol: CLD_6hr is a cell-based, multiplexed-readout assay that uses hepatocyte, a human liver primary cell, with measurements taken at 6 hours after chemical dosing in a 96-well plate.CLD_ABCG2_6hr is one of 16 assay component(s) measured or calculated from the CLD_6hr assay. It is designed to make measurements of mRNA induction, a form of inducible reporter, as detected with chemiluminescence signals by Quantitative Nuclease Protection Assay (qNPA) technology.Data from the assay component CLD_ABCG2_6hr was analyzed at the endpoint, CLD_ABCG2_6hr, in the positive analysis fitting direction relative to DMSO as the negative control and baseline of activity. Using a type of inducible reporter, gain-of-signal activity can be used to understand changes in the reporter gene as they relate to the gene ABCG2. Furthermore, this assay endpoint can be referred to as a primary readout. To generalize the intended target to other relatable targets, this assay endpoint is annotated to the transporter intended target family, where subfamily is ABC transporter.
Human hepatocyte cultures were treated daily for two consecutive days with fresh dosing solutions containing appropriate concentrations of the 320 ToxCast chemicals (chemical identities were blinded to CellzDirect and other ToxCast collaborators), vehicle control (0.2% DMSO), and positive control inducers as summarized in Table 1. Due to the large number of treatment groups and chemicals examined, the ToxCast chemicals were divided into two groups (spanning two independent cultures of hepatocytes from separate donor preparations (Hu778: ToxCast plates 1 and 2; Hu776: ToxCast plates 3 and 4). Each preparation of human hepatocyte cultures was treated with respective vehicle control, medium only control, set of six positive controls/reference chemicals for the five hepatic receptor pathways, and a subset of eight of the ToxCast chemicals (indoxacarb, pyrithiobac-sodium, norflurazon, cyhalofop-butyl, methomyl, thiram, acetochlor, and propiconazole). These replicate data, coupled with internal replicates designed within the blinded ToxCast chemical library, provided additional data to evaluate interindividual differences between hepatocyte preparations and their potential impact on chemical profiles.Cell morphology and integrity were evaluated using phase-contrast microscopy as an indicator of hepatocyte cell health (Tyson & Green, 1987). Cultures for each treatment group (i.e., media, vehicle [0.2% DMSO], positive control inducers [multiple concentrations], and the ToxCast chemicals [multiple concentrations]) were observed and cell morphology was assessed relative to vehicle control cultures at each harvest time point (0, 6, 24, or 48 h). […] Images were evaluated at the conclusion of the study to assess changes in cell integrity and account for the effects of chemical exposure on uncharacteristic changes in concentration-dependent gene expression profiles. The results from these determinations of apparent cytotoxicity were annotated (yes/no) alongside the corresponding qNPA data for reference.At the conclusion of each treatment period, hepatocyte cultures (96-well) were washed with 1 volume of HBSS, lysed by addition of 25 ul ArrayPlate lysis buffer (HTG, Tucson, AZ), and 70 ul/well of Denaturation Oil, denatured by incubation at 95C for 10 min, and frozen at approximately -70C until analysis by nuclease protection assay (qNPA) (Roberts et al., 2007). For qNPA analysis, cell lysates were thawed at 50C for approximately 30 min, qNPA probes were added, and samples were incubated at 95C for 10 min to begin the detection process by denaturing the target RNA, dissociating the duplexes and secondary structure hybridization. At the conclusion of the hybridization period, S1 nuclease reagent was added to each sample to digest all nonprotected nucleotides at 50C for 60-90 min. […]
For `CCNc1nc(Cl)nc(NC(C)C)n1`, the outcome was “inactive”.
For `CC1COC(Cn2cncn2)(c2ccc(Oc3ccc(Cl)cc3)cc2Cl)O1` (configuration not stated), the outcome was “inactive”.
In the case of `CCCCNC(=O)n1c(NC(=O)OC)nc2ccccc21`, the outcome is reported as “inactive”.
With `COC(=O)C(C)Oc1ccc(Oc2ccc(Cl)cc2Cl)cc1` (configuration not stated) the outcome was “inactive”.
In the case of `OC(c1ccc(Cl)cc1)(c1cncnc1)c1ccccc1Cl` (configuration not stated), the outcome is reported as “inactive”.
In the case of `CCON=C(CC)C1=C(O)CC(c2c(C)cc(C)cc2C)CC1=O` (configuration not stated), the outcome is reported as “inactive”.
For `O=C(Nc1ccccc1)Nc1ccnc(Cl)c1`, the outcome was “inactive”.
With `CCOc1cc(Oc2ccc(C(F)(F)F)cc2Cl)ccc1[N+](=O)[O-]` the outcome was “inactive”.
`CNC(=S)S` was tested, and the outcome was “inactive”.
For `Cc1cc(Cl)ccc1OCC(=O)O`, the outcome was “inactive”.
For `Cc1c(F)c(F)c(COC(=O)C2C(/C=C(\Cl)C(F)(F)F)C2(C)C)c(F)c1F` (configuration not stated), the outcome was “inactive”.
With `CC(C)Oc1cc(-n2nc(C(C)(C)C)oc2=O)c(Cl)cc1Cl` the outcome was “inactive”.
For `CN(C)C(=S)SSC(=S)N(C)C`, the outcome was “inactive”.
With `COC(=O)N(OC)c1ccccc1COc1ccn(-c2ccc(Cl)cc2)n1` the outcome was “inactive”.
`Cc1ccc(-c2c(Cl)nc(C#N)n2S(=O)(=O)N(C)C)cc1` was tested, and the outcome was “inactive”.
With `Oc1ccccc1-c1ccccc1` the outcome was “inactive”.
`COc1nc(C)nc(NC(=O)NS(=O)(=O)c2ccccc2CCC(F)(F)F)n1` was tested, and the outcome was “inactive”.
`COC(=O)C=C(C)OP(=O)(OC)OC` was tested, and the outcome was “inactive”.
`C=CCC1=C(C)[C@@H](OC(=O)[C@@H]2[C@@H](C=C(C)C)C2(C)C)CC1=O` was tested, and the outcome was “inactive”.
With `CCCN(CCC)c1c([N+](=O)[O-])cc(S(N)(=O)=O)cc1[N+](=O)[O-]` the outcome was “inactive”.
For `C#CCOS(=O)OC1CCCCC1Oc1ccc(C(C)(C)C)cc1` (configuration not stated), the outcome was “inactive”.
For `CS/C(C)=N/OC(=O)N(C)SN(C)C(=O)O/N=C(\C)SC`, the outcome was “inactive”.
In the case of `CCc1nn(C)c(C(=O)NCc2ccc(C(C)(C)C)cc2)c1Cl`, the outcome is reported as “inactive”.
For `COC(=O)c1ccccc1C(=O)OC`, the outcome was “inactive”.
For `N#CC(CCc1ccc(Cl)cc1)(Cn1cncn1)c1ccccc1` (configuration not stated), the outcome was “inactive”.
In the case of `COc1nc(NC(C)C)nc(NC(C)C)n1`, the outcome is reported as “inactive”.
With `CO/C=C(/C(=O)OC)c1ccccc1Oc1cc(Oc2ccccc2C#N)ncn1` the outcome was “inactive”.
For `COP(N)(=O)SC` (configuration not stated), the outcome was “inactive”.
`CCOC(=O)CC(SP(=S)(OC)OC)C(=O)OCC` (configuration not stated) was tested, and the outcome was “inactive”.
For `COP(=S)(OC)Oc1nc(Cl)c(Cl)cc1Cl`, the outcome was “inactive”.
`CCCCNC(=O)OCC#CI` was tested, and the outcome was “inactive”.
`O=C(O)COc1nc(Cl)c(Cl)cc1Cl` was tested, and the outcome was “inactive”.
With `N#Cc1nn(-c2c(Cl)cc(C(F)(F)F)cc2Cl)c(N)c1S(=O)C(F)(F)F` (configuration not stated) the outcome was “inactive”.
With `CC(C)(C)c1ccc(CSc2cnn(C(C)(C)C)c(=O)c2Cl)cc1` the outcome was “inactive”.
With `Fc1ccc(Oc2ccnc3cc(Cl)cc(Cl)c23)cc1` the outcome was “inactive”.
`COc1nc(C)nc(NC(=O)NS(=O)(=O)c2ccccc2Cl)n1` was tested, and the outcome was “inactive”.
In the case of `C=CCC1=C(C)C(OC(=O)C2C(C=C(C)C)C2(C)C)CC1=O` (configuration not stated), the outcome is reported as “inactive”.
